Assay outcomes from PubChem BioAssay.
miR-21 reporter: qHTS Assay for Modulators of miRNAs and/orActivators of miR-21 | HeLa miR-21 FLuc reporter, luciferase, 48 h | Potency, µM (series often up to 38.3 µM), hits mostly activators | 340,000 tested, under 10 active | AID 2288, 2010;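 also: miR-21 action dims this reporter so a rising signal means less miR-21 action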
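HeLa cells stably expressing CMV-driven firefly luciferase with a downstream miR-21 binding sequence, endogenously expressing miR-21, were treated with titrations (up to about 40uM final) for 48 hours at 37 degree Celsius. Luciferase luminescence was read after lysis.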
ERG-DNA inh: qHTS for Small Molecule Inhibitors of the ERG Ets/DNA interaction; Transcriptional regulator ERG (Homo sapiens), P11308; fluorescence polarization, His-ERG Ets domain / labelled DNA; Potency, µM (doses to about 76.9 µM), most hits filed as inhibitors; 0.028% of 370,000 active; AID 624246, 2012; active = well fitted inhibition curve with a large enough effect in the polarisation, with a control signal flat; inconclusive = small, poorly fitted or top-dose-only effect, or effect the other way, or a change in a side signal; inactive = no such curve, though single readings can be large or run the other way; the % refers to the polarisation;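 also: polarization taken with two DNA probes labelled with fluorescein and Texas red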
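His-tagged ERG Ets domain (1 uM in the protein solution; 300mM KCl, 50mM Tris-HCl, 1mM EDTA, 1mM DTT, pH 7.5) received compound, then a probe mix of 5 nM fluorescein-DNA and 100nM Texas-615-DNA. Fluorescence polarization was read for both dyes.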
PINK1 expr mod: A Quantitative High throughput Screen to Identify Chemical Modulators of PINK1 Expression; PINK1 immunofluorescence, high-content cytometry, 24 h; Potency, µM (titrated, usually from 76.6 µM), actives largely listed as activators; 0.2% of 410,000 active; active = well fitted activation curve with a large enough effect; inconclusive = small, poorly fitted or top-dose-only effect; cell line not stated here; also: nearly all actives have a fitted effect of over 65% in size
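PINK1 protein, normally rapidly degraded, was detected by immunofluorescence after 24 hour compound treatment of a stable cell line. Titration data (5 concentrations) came from laser-scanning cytometry, with CCCP-treated wells as controls.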
PTHR1 ag: qHTS for PTHR1 Agonists: Primary Screen; HEK293 GP2 PTHR1 cells, GloSensor cAMP luminescence, 1 h; Parathyroid hormone/parathyroid hormone-related peptide receptor (Homo sapiens), Q03431; 0.075% of 410,000 active; Potency, µM (highest dose often 115 µM), usual class: activators; also: nearly all actives have a fitted effect of over 55% in size
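HEK-293-derived GP2 cells expressing PTHR1 and a GloSensor cAMP reporter, 3,000/well, plated overnight, given luciferin plus IBMX (each 0.5 mM as added) for 1 h at 37 °C, then compound for 1 h at 37 °C. Luminescence was read after 15 min at room temperature.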
Giardia killer: Small Molecules that selectively kill Giardia lamblia: qHTS | Giardia lamblia trophozoite viability | activity change, % at 7.66 µM, hits read low | 0.15% of 340,000 active | AID 540267, 2011; in the data active = activity change below about -80%; inconclusive = between about -30% and that limit;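 also: parasites exposed to compound for two days anaerobically before the ATP read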
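Trophozoite viability was measured as ATP-dependent luminescence, read 15-30 min after reagent addition. Before that, parasites at 100 cells/well were exposed to compounds for 48 h, anaerobically, at 37 deg C.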
ALOX12 inh: Primary qHTS assay for inhibitors of human arachidonate 12S-lipoxygenase (ALOX12): Round 2; Potency, µM (titrated, usually from 108 µM), hits mostly inhibitors; purified 12hLO, xylenol orange hydroperoxide absorbance; 1.1% of 580,000 active
Target sequence (P18054 whole entry, looked up): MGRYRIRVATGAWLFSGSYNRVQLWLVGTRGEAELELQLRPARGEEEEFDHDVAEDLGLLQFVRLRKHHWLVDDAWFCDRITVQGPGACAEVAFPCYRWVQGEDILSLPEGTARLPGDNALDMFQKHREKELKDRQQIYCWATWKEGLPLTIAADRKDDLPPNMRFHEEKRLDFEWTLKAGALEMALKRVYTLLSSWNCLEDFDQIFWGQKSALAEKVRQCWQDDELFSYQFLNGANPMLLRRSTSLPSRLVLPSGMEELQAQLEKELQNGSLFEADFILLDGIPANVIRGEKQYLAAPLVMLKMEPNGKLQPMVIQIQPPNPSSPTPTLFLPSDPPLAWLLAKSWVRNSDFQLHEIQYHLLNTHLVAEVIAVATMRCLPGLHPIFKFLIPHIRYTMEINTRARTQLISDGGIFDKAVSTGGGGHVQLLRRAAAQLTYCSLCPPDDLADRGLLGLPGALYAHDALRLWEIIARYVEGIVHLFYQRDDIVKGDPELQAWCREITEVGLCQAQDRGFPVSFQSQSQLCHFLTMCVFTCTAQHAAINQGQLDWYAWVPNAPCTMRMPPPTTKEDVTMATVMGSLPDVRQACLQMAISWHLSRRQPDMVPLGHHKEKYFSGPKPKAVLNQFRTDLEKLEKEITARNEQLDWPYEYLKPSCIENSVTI
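Purified human 12hLO at 150 nM in 25 mM Hepes, 0.01% Triton X-100, pH 7.0, preincubated 15 min at room temperature with compound. Reaction started with 40 uM arachidonic acid, 30 min at room temperature. Hydroperoxide measured by Fe-xylenol orange, 573/405 nm absorbance ratio.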
Each line names hits and unclear results; the compound was inactive in the other large screens. Rows were chosen to be rich in hits. Some 1.3% of all compounds tested hit in one or more screens of this group. Unless noted, calls follow the shape of the dose curve; as a rule, active = well fitted curve in the direction sought with a large enough effect; inconclusive = small, poorly fitted or top-dose-only effect, or another doubt; inactive = no such curve, though single readings can be large; an effect the other way counts as inactive or inconclusive.

COc1cc(CN2CCC(C(=O)N3CCN(c4ccccc4F)CC3)CC2)cc(OC)c1O	ALOX12 inh 2.5µM
Fc1ccc(N/N=C/C=C/c2ccccc2)c(F)c1	ALOX12 inh 40µM
CN(C)S(=O)(=O)N1CCc2c(nc3cc(-c4ccccc4)[nH]n3c2=O)C1	none (no result: miR-21 reporter, ERG-DNA inh, PINK1 expr mod, PTHR1 ag, Giardia killer)
Cc1ccc(/C=C2\SC(=S)N(CC3CCCO3)C2=O)o1 (stereo not given)	ALOX12 inh 6.3µM
O=C(NC1CCCCC1)C(c1ccc(F)cc1)N(Cc1ccco1)C(=O)Cn1nnc2ccccc21 (stereo not given)	PINK1 expr mod 14µM
Cc1ccccc1-c1nc2c(=O)n(C)c(=O)nc-2n(C)n1	Giardia killer -86 (no result: miR-21 reporter, ERG-DNA inh, PTHR1 ag, ALOX12 inh)
S=C(NCCc1ccc(Cl)cc1)Nc1ccc(Cl)cc1Cl	miR-21 reporter inconclusive, PINK1 expr mod inconclusive, ALOX12 inh 32µM
COc1cc(/C=C(\C#N)c2nc3ccccc3s2)cc([N+](=O)[O-])c1O	Giardia killer inconclusive, ALOX12 inh inconclusive
COC(=O)Cn1cc(/C=N/NC(=O)c2ccc(C#N)cc2F)c2ccccc21	PINK1 expr mod 11µM
O=C(Cn1ncc2ccsc2c1=O)N1CCN(c2ccc(F)cc2)CC1	none (no result: Giardia killer)
CC(O)(C#CCN1CCCCCC1)c1ccccc1 (stereo not given)	ALOX12 inh inconclusive
Cc1[nH]nc2ccc(-c3cncc(OC[C@@H](N)Cc4ccccc4)c3)cc12	ALOX12 inh 7.7µM (no result: miR-21 reporter, ERG-DNA inh, PINK1 expr mod, PTHR1 ag, Giardia killer)
O=C(Cc1ccc(F)cc1)N1CCC2(CC1)NC(=O)N(Cc1ccc(F)cc1)C2=O	none (no result: miR-21 reporter, ERG-DNA inh, PINK1 expr mod, PTHR1 ag, Giardia killer)
O=C(NC1CCCCC1)C(c1ccccc1F)N(Cc1ccco1)C(=O)Cn1nnc2ccccc21 (stereo not given)	none
CCOC(=O)c1cc2c(=O)n3ccccc3nc2n(CC(C)C)c1=NC(=O)c1cc2ccccc2o1	none (no result: Giardia killer)
O=S(=O)(c1ccccc1)N1CCC2(CC1)OCCN2S(=O)(=O)c1cccs1	none (no result: miR-21 reporter)
CC(=O)Nc1ccccc1-c1ccccc1[N+](=O)[O-]	none (no result: miR-21 reporter)
COC(=O)[C@@]12CCCN1[C@H](c1ccc(-c3ccccc3)c(OC)c1)[C@H]1C(=O)N(C)C(=O)[C@H]12	ALOX12 inh 13µM (no result: miR-21 reporter)
O=C(Cc1ccc(F)cc1)N1CCC2(CC1)NC(=O)N(c1ccccc1Cl)N2	ALOX12 inh 1.3µM (no result: miR-21 reporter, ERG-DNA inh, PINK1 expr mod, PTHR1 ag, Giardia killer)
CCN1C(=O)N[C@H](c2ccc(Br)cc2)C(C(C)=O)=C1C	none
Cc1nc(N2CCCCC2)ncc1C(=O)NC1CCOC2(CCOCC2)C1 (stereo not given)	none (no result: miR-21 reporter, ERG-DNA inh, PINK1 expr mod, PTHR1 ag, Giardia killer)
CC(C)CN(C1CCOCC1)C1CN(Cc2cncs2)C1	none (no result: miR-21 reporter, ERG-DNA inh, PINK1 expr mod, PTHR1 ag, Giardia killer)
O=C(C1CCCO1)N1CCN(S(=O)(=O)c2ccccc2)CC1 (stereo not given)	none
O=C(/C(=N/N=C/c1ccc(O)c(O)c1O)c1ccccc1)c1ccccc1	miR-21 reporter inconclusive, PINK1 expr mod inconclusive, ALOX12 inh 14µM
CCCCC(=O)Nc1ccc(Cl)c2ncccc12	none (no result: miR-21 reporter, ERG-DNA inh, PINK1 expr mod, PTHR1 ag, Giardia killer)
COC(=O)C1=C(C)N(c2cccc(C)c2)C(=S)NC1c1ccc(-n2ccnc2)cc1 (stereo not given)	ALOX12 inh 40µM (no result: miR-21 reporter, ERG-DNA inh, PINK1 expr mod, PTHR1 ag, Giardia killer)
COc1ccc(C2NC(=S)NC3=C2CCCC3=C2SCCS2)cc1 (stereo not given)	ALOX12 inh inconclusive
c1ccc(-c2ncc3ccccn23)cc1	none
CCCCn1c(NC(=S)Nc2ccccc2)nc2ccccc21	ALOX12 inh 18µM
S=C1NC2=C(CCc3ccccc32)C(c2ccccc2)N1 (stereo not given)	ALOX12 inh 16µM (no result: miR-21 reporter, ERG-DNA inh, PINK1 expr mod, PTHR1 ag, Giardia killer)
CCN1C(=O)[C@H]2[C@@H](c3ccc(-c4ccc(OC)cc4)c(OC)c3)N[C@@](C)(C(=O)OC)[C@H]2C1=O	none (no result: miR-21 reporter)
Cc1ccc(C(=O)/C=C/c2cccc3ccccc23)o1	ALOX12 inh 16µM (no result: miR-21 reporter, ERG-DNA inh, PINK1 expr mod, PTHR1 ag, Giardia killer)
O=Cc1cc2cc3c(cc2nc1Cl)OCCO3	none (no result: ALOX12 inh)
CCN1C(=O)[C@H]2[C@@H](c3ccc(-c4ccc(F)cc4)c(OC)c3)N[C@@](C)(C(=O)OC)[C@H]2C1=O	ALOX12 inh 11µM (no result: miR-21 reporter)
Cc1cccc(Nc2nnc(SCC(=O)c3ccc(O)cc3O)s2)c1	ALOX12 inh inconclusive
Cc1ccccc1NC(=O)CCN1C(=O)c2ccccc2Sc2ncccc21	none (no result: Giardia killer)
CCOc1ccc(Nc2ncnc3c2cnn3-c2ccc(F)cc2)cc1	none (no result: Giardia killer)
CSc1nnc(N2C(=O)C(O)=C(C(=O)c3ccco3)C2c2cccc(Cl)c2)s1 (stereo not given)	ALOX12 inh 40µM
COC(=O)/C=C/c1ccc(-n2ccnc2)cc1	none
N#CC(=C(N)Sc1ccccc1N)C(C#N)=C(N)Sc1ccccc1N	ALOX12 inh 22µM (no result: miR-21 reporter, ERG-DNA inh, PINK1 expr mod, PTHR1 ag, Giardia killer)
O=S1(=O)CCN2C(c3cccc(Br)c3)=CSC2=N1	ALOX12 inh 22µM (no result: miR-21 reporter, ERG-DNA inh, PINK1 expr mod, PTHR1 ag, Giardia killer)
CC(C)C(C#CCN1CCCCC1)(c1ccccc1)c1ccccc1	ALOX12 inh 20µM (no result: miR-21 reporter, ERG-DNA inh, PINK1 expr mod, PTHR1 ag, Giardia killer)
CCCNC(=O)N[C@@H]1C[C@H](Cn2cc(-c3cccnc3)nn2)[C@@H](O)[C@H]1O	ALOX12 inh 14µM (no result: miR-21 reporter, ERG-DNA inh, PINK1 expr mod, PTHR1 ag, Giardia killer)
O=C(O)CCc1ccc(-c2ccc(Cl)cc2)n1Cc1ccco1	ALOX12 inh 40µM (no result: ERG-DNA inh, PINK1 expr mod)
CC(=O)C1=C(C)N(Cc2ccc(Cl)cc2)C(=S)NC1c1ccccc1 (stereo not given)	ALOX12 inh 45µM (no result: miR-21 reporter, ERG-DNA inh, PINK1 expr mod, PTHR1 ag, Giardia killer)
COc1ccc(CNC(=O)[C@H]2CCC[C@H]2NC(=O)c2cnc(C)cn2)c(OC)c1	none (no result: miR-21 reporter, ERG-DNA inh, PINK1 expr mod, PTHR1 ag, Giardia killer)
O=C1NCCN2CC3(CCN(C(=O)COc4ccc(F)cc4)CC3)CC12 (stereo not given)	none (no result: miR-21 reporter, ERG-DNA inh, PINK1 expr mod, PTHR1 ag, Giardia killer)
CCN(CC)c1ccc(C2NC(=O)c3ccccc3N2)cc1 (stereo not given)	Giardia killer -86 (no result: miR-21 reporter)
CSc1ncnc2c1ncn2C1OC(CO)C(O)C1O (stereo not given)	none (no result: miR-21 reporter, ERG-DNA inh, PTHR1 ag, Giardia killer, ALOX12 inh)
